Assay results from PubChem BioAssay (EPA / NIEHS).
Activity calls are given as the source filed them. The calls were made as follows, unless noted: active = hit-call score of the fitted dose curve at least 0.9, where 1 is the maximum; inactive = score below 0.9.

Assays:
[1] = CCTE_Deisenroth_H295R-HTRF_384WELL_ESTRADIOL: CCTE's H295R-HTRF Assay Evaluation of Estradiol Concentration, Deisenroth Lab (AID 2284361); settings: actives raise or lower the signal
Method: CCTE_Deisenroth_H295R-HTRF_384WELL assay is a cell-based, multiplex-readout assay that uses H295R, a human adrenocortical carcinoma cell line, with measurements taken at 48 hours after chemical dosing in a 384-well microplateCCTE_Deisenroth_H295R-HTRF_384WELL_ESTRADIOL is one of 3 assay components calculated in the CCTE_Deisenroth_H295R-HTRF_384WELL assay (2 hormones and 1 viability components). It is designed to make measurements of hormone induction, a form of inducible reporter, as detected with Homogenous Time Resolved Fluorescence immunoassay technology.This assay endpoint, CCTE_Deisenroth_H295R-HTRF_384WELL_ESTRADIOL, was analyzed with bidirectional fitting relative to DMSO as the negative control and baseline of activity. Using a type of inducible reporter, gain or loss-of-signal activity using Homogenous Time Resolved Fluorescence technology was used to understand synthesis of estradiol in the H295R cell line at 48hr of chemical exposure. […]
Standard operating procedures for the cell culture medium, maintenance, expansion, and cryopreservation of the NCI-H295R adrenocortical carcinoma adherent cell line were adopted directly from guideline specifications7,13. […] Fluorescent endpoint measurements are conducted with a microplate reader equipped with an HTRF-compatible filter set (ex: 320 (10) […]; em: 620 (10) and 665 (10) nM). […]

[2] = CCTE_Deisenroth_H295R-HTRF_384WELL_TESTOSTERONE: CCTE's H295R-HTRF Assay Evaluation of Testosterone Concentration, Deisenroth Lab (AID 2284373); settings: actives raise or lower the signal
Method in brief: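 Testosterone secreted into medium was quantified by direct HTRF immunoassay after a 48 h treatment of H295R adrenocortical cells (nine concentrations, 0.001–100 uM final). Gain or loss fitted relative to DMSO; CellTiter-Glo viability read on same plates.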

[3] = CCTE_Deisenroth_H295R-HTRF_384WELL_CTOX: Cytotoxicity Assessment in CCTE's H295R-HTRF Assay, Deisenroth Lab (AID 2284380; active = hit-call score of the fitted dose curve at least 0.9, where 1 is the maximum)
Method in brief: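 H295R adrenocortical carcinoma cells plated 24 h, then exposed 48 h to nine-point series 0.001–100 uM final, triplicate, n=5. ATP measured by CellTiter-Glo 2.0 luminescence on same plates after medium collection; loss versus DMSO.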

In the case of `CC(C)C(=O)Nc1ccc([N+](=O)[O-])c(C(F)(F)F)c1`, the outcome [1] is reported as “inactive”, the outcome [2] is reported as “inactive” and the AC50 [3] is reported as 66.7 µM (active).
